Our source for the z-score values is PubChem BioAssay AID1508600 (Functional Genomics Laboratory (NCATS/FGL), 2020).

About 3,700 (7%) of roughly 53,000 sequences were called active.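 The calls were made as follows: active = gene knockdowns whose robust z-score for IL-1 alpha signal is at least 2 or at most -2, so actives lie on both sides; inactive = the rest.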 This excerpt belongs to a sample that is enriched for actives.

A short description of this experiment: Components of the Cytosolic LPS Sensing Pathway: Gene Identification via Genome-wide siRNA Screen.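 Also: robust z of the log signal after scaling to non-targeting control siRNA wells of the plate.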 Particulars: RAW264.7 macrophages, IL-1a HTRF, actives lie on both sides, screened at 100 nM (by protocol), cells primed 5 h with Pam3CSK4 first. An outline of the steps:
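RAW264.7; siRNA 100 nM final, RNAiMAX, 48h 37 degrees C; Pam3CSK4 5 h; LipidA + TransIT-TKO 24 h; IL-1a HTRF; CellTiter-Glo viability; robust z vs negative-control median.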
A general note: In TR-FRET formats the signal depends on donor and acceptor labels being close together.
As to GGAUAAAUUUCAAGAUGUGTT against Naip5, the z-score was -0.552 (inactive).
Next, GGGAAGAAAUAUGUUAGAUTT against Pip4p2: 0.92 (inactive).
The figure for GGCCAACUGGAGAUAGAUATT against Tamm41 is 1.19 (inactive); for GGACAGCUUGUAAAUUGCCTT against Mup21 it is -2.05 (active).
Next, GCUUCAAUGAGGAGUAUCUTT against Smpdl3b: -0.617 (inactive); CCUGCUAUGUAAUAUAGAUTT against Eef2k: 0.0542 (inactive).
In the case of GCCCUUAGCUGCAUGAAUUTT against Laptm4b, the z-score was -0.661 (inactive).
For CCCUCAAUGGCCUCAAACUTT against Elavl3, the z-score is -1.29 (inactive).
“GGGACUGGAUUUCUGUAUUTT against Derl1”: the z-score is -0.694 (inactive).
Turning to GCUCAGUCUCUUGGGUGGUTT against Cel, the z-score is 2.27 (active).
Next, GGAACAGUUCCUUGUGGUUTT against Uqcrh: 0.935 (inactive); CGAGCAUUCACCGUACGUATT against Id4: 0.0542 (inactive).
Next, CCUCCUCUCUGUUUUCUACTT against Olfr699: -1.16 (inactive); GGCAUUUUCGUAUAGUUACTT against B3gnt9: 0.81 (inactive).
Next, GGGAUCAAAACAUACUGUGTT against Klra4: 0.0891 (inactive).
On to GCCAUCUCUAUGUUGUUGATT against Smtnl2, for which the z-score was -0.108 (inactive).
As to GCUCGAGGACUAUAUGAAUTT against Xrcc1, the z-score is 2.03 (active).
On to GCAUGCUUAAGCCUAUAAATT against Ncstn, for which the z-score is -1.88 (inactive).
As to GGAAAUUAGUGCUGGGCGUTT against Erbb3, the z-score was 0.424 (inactive).
As for GCUGACUCUUAGAUAAAUATT against Seh1l, the z-score was -0.81 (inactive).
The figure for GCAUUUAAAAUACACGGUGTT against Arg1 is 0.264 (inactive); for GCCAUUUGUCCACAAAAUGTT against Ces2g it is -2.06 (active).
Next, GGUUUUGAAAAAGCAUCAATT against Myoz2: -0.365 (inactive); AAAAGAUGCAUGUCUCCUUTT against Hbq1a: -1.76 (inactive).
Take AUCCAUUUUGUGCUAGGCATT against Cacfd1: the z-score was 0.473 (inactive).
As to CCGAAAAUGAGAUAAAGUCTT against Polr2k, the z-score is -1.88 (inactive).
For GACCACAAUAUUGAGGAUCTT against Zfp119b, the z-score was -0.329 (inactive).
The figure for GGGAAGAUCUUCAGGAAAATT against Cbr3 is 1.1 (inactive); for GGGAUGCAUCAAAAUACAATT against Pdk3 it is 4.82 (active); for GGAUGAAUGGAAUUUACUGTT against Fbh1 it is 0.406 (inactive).
As for GUCCGUCUCGGAGAAAUGUTT against Ccdc106, the z-score is -2.28 (active).
As to GGGAGGAAAUGAAUGAAUUTT against Gypc, the z-score was 0.686 (inactive).
Next, GGUCCCUGUGAACAAGCUGTT against Serpinf1: 1.12 (inactive); GGACUUUGACCCGUACUAUTT against Scn8a: 0.951 (inactive).
Next, GGCCUGUAUUCUGCUCUGUTT against Olfr341: 0.0576 (inactive).
The figure for GGAUCAGACUGUACGAGAGTT against Crygd is -1.11 (inactive).
Regarding GCCUUUCUUCUGUCAAUGATT against Olfr281, the z-score is 2.38 (active).
For the sequence CCCUAGAAGAAUCAAGCUCTT against Prune2, the z-score is -1.35 (inactive).
Next, GGUGUACUUUAUCUCACGATT against Olfr6: 1.1 (inactive); GGCAGAAAGAAAUUGAGAATT against Trim42: -0.655 (inactive); GGGUACCUGUGGUUUUUGUTT against Hdhd5: -0.481 (inactive).
For CCUCGUAGGGCCUAUGGUATT against Cyth4, the z-score is -2.17 (active).
Next, GGGAGAAACCUGUGCAAAUTT against Serpinb6c: 0.459 (inactive); GGGACUCAGAAUCCACACUTT against Olfr1046: 1.91 (inactive).
Next, GCUUAUAUGGCCUGAGAGATT against Tmem199: -0.74 (inactive).
Consider CGGUUAAAAGCCCUCAGCATT against Olfr592, for which the z-score is -1.41 (inactive).
As for GGAAAUCGAGCAUGUCUUCTT against Stk32c, the z-score is 2.21 (active).
The figure for GCGAGCCAAGUUUGAACUUTT against Elovl6 is 1.42 (inactive).
Next, CCUUCAGUGCUGUAGUGUATT against Rasl10b: 0.37 (inactive); GGGUUAUGGACACUACCCATT against Tnk1: -1.84 (inactive).
Turning to GCUUUUCGGAGCUCUAUAUTT against Sipa1, the z-score was -2.23 (active).
For GGACCAGCACAUGUGGAUUTT against Olfr547, the z-score was 0.31 (inactive).
CCUACCAUACCAUGAGCAGTT against Pou4f3: the z-score was 1.52 (inactive).
Consider GCUAUGGAUCAAAGAAUUATT against Senp1, for which the z-score was 0.204 (inactive).
Consider GGAGCAUGAGGAUUACUGUTT against Trafd1, for which the z-score was 0.731 (inactive).
Consider GCCUUGACCUGAUUUCUACTT against Tas2r131, for which the z-score was -0.525 (inactive).
For GGAGCAUUGCUCUUCUUCATT against Get4, the z-score is -0.073 (inactive).
Next, GGUGCUCUCAAGUGGGAUUTT against Gm5114: -2.15 (active); GCAAAUGAGAGGUCUGUUGTT against Olfr1024: -2.52 (active).
GCAGGUUGAACGACAGCGUTT against Dph5: the z-score was -0.349 (inactive).
Next, GGAUGCCUUCUAUACACUATT against Hras: -1.33 (inactive).
For GGUUUUGCCUCCCAUAGUATT against Ssty1, the z-score was 0.112 (inactive).
For GGAUGAGCAUAAAAGUCCUTT against Atf7ip, the z-score is -0.536 (inactive).
GGUACAGUGUCAUCAUGAATT against Olfr460: the z-score was -0.456 (inactive).
Next, CCACCCACUAAACCUAAAUTT against Pcolce: 0.136 (inactive); GGUAGCCAUAUCUAACAGCTT against Scd1: -2.02 (active).
GCCUAAGGAUCCUGGGUUATT against Orai3: the z-score is 1.43 (inactive).
Next, GGAGAAAUAACUGAAAUUCTT against Klhl13: -0.816 (inactive); GGAUACAAAUGAAAGCUUATT against Zfp354b: -0.307 (inactive).
